Assay results reported in article PMC5540273 (PLoS ONE, 2017).

Tested on: DAPK1
Conditions: concentration: 1 μM, replicates: in singlicate; n = 1
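Further: KINOMEscan kinase panel screen.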

SMILES	%Inh
Cc1ccc(C)c(NC(=O)NC2CCN(c3ccnc(Nc4ccc(F)cc4)n3)C2)c1 (stereo not shown) [GSK1379720]	0%
Cl.Cl.NCC(NC(=O)c1cc(-c2ccccc2)c(-c2ccnc3[nH]ccc23)s1)c1ccccc1 (stereo not shown) [GSK1321561]	0%
CN(C)Cc1ccc(-c2ccc3c(Nc4ccc(Oc5ccccn5)cc4)ccnc3c2)o1 [GW567148]	0%
COc1cccc(C(=O)Nc2cccc(Oc3ccc4nc(NC(=O)C5CC5)cn4n3)c2)c1	0%
CNC(=O)c1ccccc1Nc1nc(Nc2ccc(N3CCOCC3)cc2)ncc1Cl.Cl [GSK1576028]	95%
C[C@@H]1CC[C@@H](C(=O)Nc2ccccc2)CN1c1cc(-c2ccc3c(N)n[nH]c3c2)nc(N)n1 [GSK2286062]	0%
Cn1cc(-c2ccc3c(c2)CCN3C(=O)Cc2cccc(Cl)c2)c2c(N)ncnc21 [GSK2606590]	1%
FC(F)(F)c1ccc(/C=C/c2cncnc2Nc2ccc3[nH]c(Cc4ccccc4)nc3c2)cc1 [GW709199]	0%
COc1cccc(NC(=O)NC2CCN(c3ccnc(Nc4cc(OC)c(OC)c(OC)c4)n3)C2)c1 (stereo not shown) [GSK1379763]	5%
Fc1ccc(-c2ncn(C3CCNCC3)c2-c2ccnc(Oc3ccc(-c4ccccc4)cc3)n2)cc1 [SB-245391]	14%
Oc1cc(Nc2ccnc3cc(I)ccc23)ccc1F [GW552771]	0%
COC(=O)Nc1nc2ccc(Oc3ccc(NC(=O)Nc4cc(C(F)(F)F)ccc4F)cc3)cc2n1C.Cl [GW692089]	0%
CC(=O)N1CCN(c2ccc(Nc3nccc(-c4sc(C(C)C)nc4-c4cccc(NS(=O)(=O)c5cccc(Cl)c5)c4)n3)cn2)CC1 [GSK1660437]	14%
Cl.Cl.NCC(C(=O)Nc1cc(Br)c(-c2ccnc3[nH]ccc23)s1)c1ccccc1 (stereo not shown) [GSK1269851]	0%
CC(C)(C)c1ccc2nccc(Nc3cccc(O)c3)c2c1 [GW856795]	16%
NCCCC(NC(=O)c1cc(Br)c(-c2ccnc3[nH]ccc23)s1)c1ccccc1.O=C(O)C(F)(F)F.O=C(O)C(F)(F)F (stereo not shown) [GSK1287544]	0%
Cl.c1ccc(-c2ccc3c(Nc4ccc5[nH]ncc5c4)ccnc3c2)nc1 [GW440137]	15%
c1ccc(Oc2ccc(Nc3ccnc4cc(-c5ccc(CNCCN6CCOCC6)o5)ccc34)cc2)nc1 [GW567145]	0%
O=C(Nc1cccc(Oc2ccc3nc(NC(=O)C4CC4)cn3n2)c1)c1ccccc1C(F)(F)F	0%

SMILES	%Inh
CC(C)c1nc(-c2cccc(NS(=O)(=O)c3c(F)cccc3F)c2F)c(-c2ccnc(Nc3ccc(N4CCOCC4)nc3)n2)s1 [GSK2008607]	2%
Nc1ncc(-c2cccnc2)c2scc(-c3ccc4c(c3)CCN4C(=O)Cc3ccccc3)c12 [GSK683281]	0%
Cn1cc(-c2ccc3c(c2)CCN3C(=O)Cc2cccc(F)c2)c2c(N)ncnc21 [GSK2603358]	0%
Cl.NC(=O)c1cccc(Nc2nccc(Nc3ccc(Oc4c(Cl)cccc4Cl)c(Cl)c3)n2)c1 [GW659009]	24%
COCCOCCOc1cc2ncc3c4ccc(C#N)cc4[nH]c3c2cc1OC	0%
COc1cccc(-c2ccc3c(NC(=O)C4CC4)n[nH]c3n2)c1 [SB-710903]	0%
Nc1ncc(-c2ccc3nccc(-c4ccncc4)c3c2)cc1S(=O)(=O)N1CCOCC1 [GSK1627798]	0%
Cc1ccc(C(=O)N2CC[C@@H](O)C2)cc1-n1c(C)cc(OCc2ccc(F)cc2F)c(Br)c1=O	3%
O=C(O)C(F)(F)F.O=C(O)C(F)(F)F.O=c1[nH]ccc2nc(N[C@@H]3CCCNC3)nc(Nc3ccc(S(=O)(=O)N4CCOCC4)cc3)c12 [GSK2177277]	98.2%
COc1cc(Nc2nccc(-c3c(-c4cccc(NC(=O)c5c(F)cccc5F)c4)nn4ncccc34)n2)cc(OC)c1OC [GSK327238]	0%
COc1cccc(C2=C(Nc3ccc(Cl)c(C(=O)O)c3)C(=O)NC2=O)c1 [SB-390769]	0%
Cc1ccc(C(=O)Nc2ccc(Nc3ccnc4cc(-c5nccs5)ccc34)cc2O)cc1.Cl [GW494702]	0%
CCn1c(-c2nonc2N)nc2c(C#CC(C)(C)O)nc(OC[C@H](N)c3ccccc3)cc21 [GSK943949]	0%
COC(=O)Nc1nc2cc(Oc3ccc(NC(=O)Nc4cc(C(F)(F)F)ccc4F)cn3)ccc2[nH]1.Cl.Cl [GW681170]	51%
Cl.Cl.NCC(NCc1ccc(-c2ccnc3[nH]ccc23)s1)c1ccccc1 (stereo not shown) [GSK1321565]	67%
O=c1[nH]cc(-c2ccc(N3CCOCC3)cc2)c2sc(-c3cn[nH]c3)cc12 [GSK2276055]	37%
c1ccc(-c2cnc3nccnn23)cc1 [AH20685]	0%
COc1cc(Nc2nccc(-c3c(-c4cccc(NC(=O)c5c(F)cccc5F)c4)nn4ccccc34)n2)cc(OC)c1OC [GSK323521]	0%
